About 7,900 targets were measured; listed, in parts, are those with a hit and a random draw of the rest. About 0.6% of all pairs of compound and target were hits.
What was measured:
Experiment in all cases: log2 fold change, soluble protein after heating vs DMSO (PISA); higher = thermal stabilisation; K562 cells, 10 uM, 30 min; active = over 0.2 and 3.5 SD of the protein, either way, in both replicates (recomputed)
[1] = compound: CC1=C(C=C(C=C1)NC(=O)C2=CC(=CC=C2)C(C)(C)C#N)NC3=CC4=C(C=C3)N=CN(C4=O)C
Procedure, shortened: (§1)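 K562 cells at 2×10^6 cells/mL were exposed to 10 μM compound for 30 min, then aliquots were heated for 3 min across 48°C-58°C, pooled, and extracted in PBS containing 0.5% NP-40 at 4°C. The supernatant after 21,000xg for 90 min was taken as soluble protein and measured by TMTpro 16plex LC-MS/MS with channel sums equalised. Thermal stability is reported relative to control samples, with values from duplicates. Fold changes are given on a log2 scale.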

[2] = compound: CC1=C(C=C(C=C1)NC(=O)C2=CC(=CC=C2)N(C)C)NC(=O)C3=CC=C(C=C3)O
Procedure, shortened: as §1

[3] = compound: CC1=CC=C(C=C1)SC2=C3C=C(SC3=CN=C2)C(=O)N
Procedure, shortened: as §1

[4] = compound: CC1=NC(=CC=C1)C2=C(N=C(N2)C(C)(C)C)C3=CC4=NC=CN=C4C=C3
Procedure, shortened: as §1

Nexturastat A = compound: CCCCN(Cc1ccc(C(=O)NO)cc1)C(=O)Nc1ccccc1 [Nexturastat A]
Procedure, shortened: as §1

vemurafenib = compound: CCCS(=O)(=O)Nc1ccc(F)c(C(=O)c2c[nH]c3ncc(-c4ccc(Cl)cc4)cc23)c1F [vemurafenib]
Procedure, shortened: as §1

[5] = compound: CCCS(=O)(=O)Nc1ccc(F)c(C(=O)c2c[nH]c3ncc(Cl)cc23)c1F
Procedure, shortened: as §1

[6] = compound: CCCc1cc(C)[nH]c(=O)c1CNC(=O)c1cc(-c2ccnc(N3CCN(C)CC3)c2)cc2c1cnn2C(C)C
Procedure, shortened: as §1

givinostat = compound: CCN(CC)Cc1ccc2cc(COC(=O)Nc3ccc(C(=O)NO)cc3)ccc2c1 [givinostat]
Procedure, shortened: as §1

barasertib = compound: CCN(CCCOc1ccc2c(Nc3cc(CC(=O)Nc4cccc(F)c4)[nH]n3)ncnc2c1)CCOP(=O)(O)O [barasertib]
Procedure, shortened: as §1

[7] = compound: CC[C@@H]1C(=O)N(C)c2cnc(Nc3ccc(C(=O)NC4CCN(C)CC4)cc3OC)nc2N1C1CCCC1
Procedure, shortened: as §1

volasertib = compound: CC[C@@H]1C(=O)N(C)c2cnc(Nc3ccc(C(=O)N[C@H]4CC[C@H](N5CCN(CC6CC6)CC5)CC4)cc3OC)nc2N1C(C)C [volasertib]
Procedure, shortened: as §1

[8] = compound: CC[C@H](C)N1C=C(C2=C(C=C(C=C21)C3=CN=C(C=C3)N4CCNCC4)C(=O)NCC5=C(C=C(NC5=O)C)C)C
Procedure, shortened: as §1

epoxomicin = compound: CC[C@H](C)[C@@H](C(=O)N[C@@H]([C@@H](C)O)C(=O)N[C@@H](CC(C)C)C(=O)[C@]1(CO1)C)NC(=O)[C@H]([C@@H](C)CC)N(C)C(=O)C [epoxomicin]
Procedure, shortened: as §1

[9] = compound: CCn1c(C(=O)N(C2CC2)C2CC2)cc2c3c(ncn3C)c(Nc3cc(C)n(C)n3)nc21
Procedure, shortened: as §1

[10] = compound: CCn1cc(-c2ccnc3[nH]c(-c4cccc(CN(C)C)c4)cc23)c(-c2ccc(NC(=O)N(C)C)cc2)n1
Procedure, shortened: as §1

[11] = compound: CN(C)CC(=O)Nc1ccc2[nH]c(=O)c3ccccc3c2c1
Procedure, shortened: as §1

rosiglitazone = compound: CN(CCOC1=CC=C(C=C1)C[C@H]2C(=O)NC(=O)S2)C3=CC=CC=N3 (racemic) [rosiglitazone]
Procedure, shortened: as §1

[12] = compound: CN1C2=C(C3=C1C(=O)N(N=C3)CC4=CC(=CC=C4)N)SC(=C2)S(=O)C
Procedure, shortened: as §1

[13] = compound: CN1CCC(CNc2ccc3ncc(-c4cccc(OC(F)(F)F)c4)n3n2)CC1
Procedure, shortened: as §1

Measured: log2 fold change

BAD (UniProt Q92934)
UniProt Q92934, sequence (Q92934 whole entry, looked up): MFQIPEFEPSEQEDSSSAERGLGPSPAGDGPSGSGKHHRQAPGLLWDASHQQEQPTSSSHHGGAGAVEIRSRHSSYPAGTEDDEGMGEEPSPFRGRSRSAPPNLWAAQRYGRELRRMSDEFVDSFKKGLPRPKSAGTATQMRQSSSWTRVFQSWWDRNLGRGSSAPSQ
inactive: [1] -0.198 | [2] 0.007 | [3] -0.021 | [4] -0.051 | vemurafenib -0.076 | [5] -0.037 | [6] 0.05 | givinostat -0.133 | barasertib -0.003 | [7] -0.043 | volasertib 0.038 | [8] 0.085 | epoxomicin -0.086 | [9] 0.014 | [10] 0.022 | [11] -0.125 | rosiglitazone 0.059 | [12] -0.069 | [13] -0.006
active: Nexturastat A -0.324

BAP1 (UniProt Q92560)
inactive: [1] -0.067 | [2] -0.088 | [3] -0.149 | [4] -0.058 | vemurafenib -0.089 | [5] -0.055 | [6] 0.085 | barasertib -0.019 | [7] -0.037 | volasertib 0.13 | [8] 0 | epoxomicin -0.092 | [9] -0.019 | [10] 0.101 | [11] -0.093 | rosiglitazone 0.021 | [12] 0.047 | [13] 0.055
active: Nexturastat A 0.403 | givinostat 0.495

ACAD9 (UniProt Q9H845)
inactive: [1] -0.022 | [2] 0.007 | [3] 0.007 | [4] -0.001 | Nexturastat A -0.061 | vemurafenib 0.053 | [5] -0.019 | [6] -0.009 | givinostat -0.012 | barasertib -0.011 | [7] 0.03 | volasertib 0.024 | [8] -0.039 | epoxomicin 0.015 | [9] 0.006 | [10] 0.014 | [11] 0.022 | rosiglitazone -0.016 | [12] -0.032 | [13] -0.002

ACTR1B (UniProt P42025)
UniProt P42025, sequence (P42025 whole entry, looked up): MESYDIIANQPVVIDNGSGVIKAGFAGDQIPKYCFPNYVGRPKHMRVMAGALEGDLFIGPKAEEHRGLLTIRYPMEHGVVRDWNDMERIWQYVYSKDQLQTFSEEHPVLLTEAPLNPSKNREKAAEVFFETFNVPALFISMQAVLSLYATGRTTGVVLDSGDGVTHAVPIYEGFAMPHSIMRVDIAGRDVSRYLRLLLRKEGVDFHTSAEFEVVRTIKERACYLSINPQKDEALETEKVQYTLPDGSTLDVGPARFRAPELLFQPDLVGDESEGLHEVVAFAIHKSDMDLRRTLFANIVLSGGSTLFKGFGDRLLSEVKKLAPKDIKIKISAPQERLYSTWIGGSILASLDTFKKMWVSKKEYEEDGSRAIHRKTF
inactive: [1] -0.056 | [2] -0.124 | [3] 0.001 | [4] -0.003 | Nexturastat A -0.134 | vemurafenib -0.029 | [5] -0.022 | [6] -0.009 | givinostat 0.006 | barasertib 0.031 | [7] 0.081 | volasertib 0.048 | [8] 0.01 | epoxomicin -0.008 | [9] -0.014 | [11] 0.021 | rosiglitazone -0.033 | [12] -0.089 | [13] 0.306
active: [10] -0.581

ARHGAP1 (UniProt Q07960)
inactive: [1] -0.024 | [2] -0.022 | [3] -0.009 | [4] 0.012 | Nexturastat A 0.03 | vemurafenib 0.002 | [5] 0.052 | [6] -0.018 | givinostat -0.014 | barasertib 0.006 | [7] 0.014 | volasertib -0.027 | [8] 0.021 | epoxomicin 0.013 | [9] -0.006 | [10] -0.082 | [11] -0.007 | rosiglitazone 0.03 | [12] -0.014 | [13] 0.19

BCCIP isoform 2 (UniProt Q9P287)
inactive: [1] 0.042 | [2] -0.055 | [3] -0.015 | [4] 0.022 | Nexturastat A -0.065 | vemurafenib 0.008 | [5] -0.003 | [6] -0.099 | givinostat -0.066 | barasertib 0.026 | [7] -0.037 | volasertib -0.038 | [8] 0.044 | epoxomicin 0.019 | [9] 0.023 | [10] 0.022 | [11] 0.026 | rosiglitazone 0.021 | [12] -0.042 | [13] -0.028

ACACB (UniProt O00763)
inactive: [1] -0.037 | [2] 0.01 | [3] 0.006 | [4] -0.065 | Nexturastat A 0.344 | vemurafenib 0.108 | [5] 0.012 | [6] 0.152 | givinostat 0.149 | barasertib 0.06 | [7] -0.006 | volasertib -0.468 | [8] 0.083 | epoxomicin -0.1 | [9] -0.194 | [10] 0.086 | [11] 0.061 | rosiglitazone 0.167 | [12] 0.308 | [13] 0.104

ACSL1 (UniProt P33121)
inactive: [1] 0.01 | [2] 0.01 | [3] 0.031 | [4] 0.056 | Nexturastat A -0.115 | vemurafenib -0.021 | [5] 0.041 | [6] -0.018 | givinostat -0.034 | barasertib -0.002 | [7] -0.09 | volasertib -0.183 | [8] 0.012 | epoxomicin 0.018 | [9] 0.05 | [10] -0.031 | [11] 0 | rosiglitazone 0.003 | [12] -0.064
active: [13] -0.393

ARPP19 (UniProt P56211)
UniProt P56211, sequence (P56211 whole entry, looked up): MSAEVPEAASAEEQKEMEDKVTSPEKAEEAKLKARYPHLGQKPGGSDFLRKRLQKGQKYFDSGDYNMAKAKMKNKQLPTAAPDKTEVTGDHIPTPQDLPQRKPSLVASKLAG
inactive: [1] -0.012 | [2] 0.199 | [3] 0.057 | [4] 0.125 | Nexturastat A -0.04 | vemurafenib 0.041 | [5] 0.043 | [6] -0.106 | givinostat -0.003 | barasertib -0.012 | [7] 0.013 | volasertib 0.016 | [8] -0.01 | epoxomicin 0.041 | [9] 0.029 | [10] -0.052 | [11] 0.032 | rosiglitazone 0.001 | [12] 0.069 | [13] -0.041

ATP13A3 (UniProt Q9H7F0)
UniProt Q9H7F0, sequence (Q9H7F0 whole entry, looked up): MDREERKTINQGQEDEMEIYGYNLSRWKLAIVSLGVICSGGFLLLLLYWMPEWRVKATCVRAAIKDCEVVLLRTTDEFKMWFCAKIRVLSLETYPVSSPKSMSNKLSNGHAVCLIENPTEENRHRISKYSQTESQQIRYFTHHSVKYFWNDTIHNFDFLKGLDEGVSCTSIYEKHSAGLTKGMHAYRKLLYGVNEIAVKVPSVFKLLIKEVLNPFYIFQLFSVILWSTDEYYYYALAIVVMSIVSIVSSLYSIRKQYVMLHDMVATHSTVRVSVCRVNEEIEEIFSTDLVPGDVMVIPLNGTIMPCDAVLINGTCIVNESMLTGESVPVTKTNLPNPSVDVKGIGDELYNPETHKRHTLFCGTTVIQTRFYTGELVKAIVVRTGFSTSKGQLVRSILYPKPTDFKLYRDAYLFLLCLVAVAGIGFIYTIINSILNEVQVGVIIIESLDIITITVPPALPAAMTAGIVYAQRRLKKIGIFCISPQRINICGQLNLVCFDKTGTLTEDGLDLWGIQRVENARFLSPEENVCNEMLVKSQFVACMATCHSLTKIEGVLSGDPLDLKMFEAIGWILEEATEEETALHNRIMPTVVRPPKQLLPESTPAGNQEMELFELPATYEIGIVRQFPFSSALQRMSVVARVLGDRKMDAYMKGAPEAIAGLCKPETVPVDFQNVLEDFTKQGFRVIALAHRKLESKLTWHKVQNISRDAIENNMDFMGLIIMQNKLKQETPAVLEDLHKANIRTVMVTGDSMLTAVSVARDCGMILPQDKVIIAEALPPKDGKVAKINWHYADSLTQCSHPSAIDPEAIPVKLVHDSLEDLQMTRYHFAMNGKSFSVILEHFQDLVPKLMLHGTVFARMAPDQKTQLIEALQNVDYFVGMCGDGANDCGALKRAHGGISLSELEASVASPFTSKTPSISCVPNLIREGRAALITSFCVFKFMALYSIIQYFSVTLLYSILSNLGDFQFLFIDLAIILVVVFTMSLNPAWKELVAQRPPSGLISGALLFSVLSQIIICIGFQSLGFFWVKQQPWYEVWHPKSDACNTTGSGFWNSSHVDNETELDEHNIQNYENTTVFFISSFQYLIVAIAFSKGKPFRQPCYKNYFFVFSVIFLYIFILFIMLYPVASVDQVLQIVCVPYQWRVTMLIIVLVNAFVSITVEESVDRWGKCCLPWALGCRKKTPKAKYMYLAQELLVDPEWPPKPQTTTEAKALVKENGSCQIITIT
active: [13] -0.401
inactive: [1] 0.027 | [2] 0.031 | [3] -0.068 | [4] 0.012 | Nexturastat A -0.042 | vemurafenib -0.014 | [5] -0.02 | [6] -0.076 | givinostat 0.025 | barasertib -0.001 | [7] -0.085 | volasertib 0.077 | [8] 0.016 | epoxomicin 0 | [9] -0.014 | [10] -0.022 | [11] -0.012 | rosiglitazone 0.128 | [12] -0.011

ACSM3 (UniProt Q53FZ2)
UniProt Q53FZ2, sequence (Q53FZ2 whole entry, looked up): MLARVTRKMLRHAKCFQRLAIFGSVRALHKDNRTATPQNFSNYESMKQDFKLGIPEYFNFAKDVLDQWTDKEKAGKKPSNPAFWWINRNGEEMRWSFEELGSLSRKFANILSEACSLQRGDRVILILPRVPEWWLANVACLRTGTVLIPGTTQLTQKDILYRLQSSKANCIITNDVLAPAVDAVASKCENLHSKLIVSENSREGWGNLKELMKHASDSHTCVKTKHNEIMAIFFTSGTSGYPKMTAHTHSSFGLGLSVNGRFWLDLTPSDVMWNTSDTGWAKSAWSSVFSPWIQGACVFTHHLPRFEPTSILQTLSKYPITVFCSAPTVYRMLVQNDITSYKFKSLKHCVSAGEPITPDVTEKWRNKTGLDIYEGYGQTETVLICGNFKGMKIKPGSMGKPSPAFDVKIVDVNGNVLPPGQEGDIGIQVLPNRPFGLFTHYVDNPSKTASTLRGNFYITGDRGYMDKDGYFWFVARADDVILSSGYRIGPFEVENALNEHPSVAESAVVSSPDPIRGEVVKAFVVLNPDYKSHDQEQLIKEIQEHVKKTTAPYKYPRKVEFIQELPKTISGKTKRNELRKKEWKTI
inactive: [1] -0.069 | [2] -0.056 | [3] 0.019 | [4] -0.029 | Nexturastat A -0.096 | vemurafenib 0.033 | [5] 0.036 | [6] 0.018 | givinostat 0.039 | barasertib 0.103 | [7] 0.021 | volasertib -0.092 | [8] 0.062 | epoxomicin 0.146 | [9] -0.03 | [10] -0.02 | [11] 0.154 | rosiglitazone 0.046 | [12] -0.099 | [13] -0.145

ARGLU1 (UniProt Q9NWB6)
inactive: [1] 0.046 | [2] 0.055 | [3] -0.136 | [4] -0.044 | Nexturastat A 0.147 | vemurafenib 0.061 | [5] -0.045 | [6] -0.009 | givinostat 0.001 | barasertib -0.075 | [7] 0.094 | volasertib -0.004 | [8] 0.033 | epoxomicin -0.106 | [9] 0.024 | [10] 0.138 | [11] 0.003 | rosiglitazone 0.012 | [12] 0.068 | [13] 0

BAIAP2 (UniProt Q9UQB8)
UniProt Q9UQB8, sequence (Q9UQB8 whole entry, looked up): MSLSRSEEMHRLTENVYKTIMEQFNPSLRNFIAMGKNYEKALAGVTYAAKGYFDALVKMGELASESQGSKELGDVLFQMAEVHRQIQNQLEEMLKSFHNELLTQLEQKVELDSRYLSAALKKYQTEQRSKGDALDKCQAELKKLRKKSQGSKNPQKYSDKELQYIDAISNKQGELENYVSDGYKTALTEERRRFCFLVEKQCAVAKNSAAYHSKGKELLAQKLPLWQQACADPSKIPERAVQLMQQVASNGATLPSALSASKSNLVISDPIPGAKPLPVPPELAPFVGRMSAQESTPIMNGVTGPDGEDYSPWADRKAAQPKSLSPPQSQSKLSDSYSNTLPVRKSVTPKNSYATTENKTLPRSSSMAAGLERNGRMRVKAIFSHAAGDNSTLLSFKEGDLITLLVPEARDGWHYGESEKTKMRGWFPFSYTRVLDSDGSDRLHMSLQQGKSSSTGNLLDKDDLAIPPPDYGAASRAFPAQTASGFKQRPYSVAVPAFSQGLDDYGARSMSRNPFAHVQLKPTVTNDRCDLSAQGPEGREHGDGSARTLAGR
inactive: [1] -0.019 | [2] 0.01 | [3] 0.007 | [4] -0.012 | Nexturastat A 0.041 | vemurafenib 0.021 | [5] 0.068 | [6] 0.048 | givinostat 0.029 | barasertib 0.048 | [7] -0.045 | volasertib -0.089 | [8] 0.082 | epoxomicin 0.14 | [9] -0.011 | [10] -0.05 | [11] -0.019 | rosiglitazone 0.038 | [12] -0.015 | [13] -0.142

ALG11 (UniProt Q2TAA5)
UniProt Q2TAA5, sequence (Q2TAA5 whole entry, looked up): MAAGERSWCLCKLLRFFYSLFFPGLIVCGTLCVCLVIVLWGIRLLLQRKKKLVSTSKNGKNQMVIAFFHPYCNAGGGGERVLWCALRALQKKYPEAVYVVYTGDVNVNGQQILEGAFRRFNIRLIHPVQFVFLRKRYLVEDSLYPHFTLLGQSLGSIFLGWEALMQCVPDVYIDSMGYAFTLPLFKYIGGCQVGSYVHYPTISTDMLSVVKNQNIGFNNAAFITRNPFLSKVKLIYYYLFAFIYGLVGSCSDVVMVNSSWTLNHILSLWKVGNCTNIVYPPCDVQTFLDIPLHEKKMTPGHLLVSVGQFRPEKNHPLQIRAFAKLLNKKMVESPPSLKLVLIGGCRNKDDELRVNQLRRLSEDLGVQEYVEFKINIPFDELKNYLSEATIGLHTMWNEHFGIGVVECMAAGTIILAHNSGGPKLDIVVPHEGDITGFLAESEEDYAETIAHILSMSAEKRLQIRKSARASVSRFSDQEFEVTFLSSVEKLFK
inactive: [1] 0.006 | [2] -0.018 | [3] -0.041 | [4] 0.013 | Nexturastat A -0.004 | vemurafenib 0.053 | [5] 0.019 | [6] -0.04 | givinostat 0 | barasertib 0.043 | [7] -0.034 | volasertib -0.17 | [8] 0.126 | epoxomicin 0.038 | [9] -0.075 | [10] 0.006 | [11] 0.018 | rosiglitazone 0.021 | [12] -0.109 | [13] 0.042

BCL9L (UniProt Q86UU0)
UniProt Q86UU0, sequence (Q86UU0 whole entry, looked up): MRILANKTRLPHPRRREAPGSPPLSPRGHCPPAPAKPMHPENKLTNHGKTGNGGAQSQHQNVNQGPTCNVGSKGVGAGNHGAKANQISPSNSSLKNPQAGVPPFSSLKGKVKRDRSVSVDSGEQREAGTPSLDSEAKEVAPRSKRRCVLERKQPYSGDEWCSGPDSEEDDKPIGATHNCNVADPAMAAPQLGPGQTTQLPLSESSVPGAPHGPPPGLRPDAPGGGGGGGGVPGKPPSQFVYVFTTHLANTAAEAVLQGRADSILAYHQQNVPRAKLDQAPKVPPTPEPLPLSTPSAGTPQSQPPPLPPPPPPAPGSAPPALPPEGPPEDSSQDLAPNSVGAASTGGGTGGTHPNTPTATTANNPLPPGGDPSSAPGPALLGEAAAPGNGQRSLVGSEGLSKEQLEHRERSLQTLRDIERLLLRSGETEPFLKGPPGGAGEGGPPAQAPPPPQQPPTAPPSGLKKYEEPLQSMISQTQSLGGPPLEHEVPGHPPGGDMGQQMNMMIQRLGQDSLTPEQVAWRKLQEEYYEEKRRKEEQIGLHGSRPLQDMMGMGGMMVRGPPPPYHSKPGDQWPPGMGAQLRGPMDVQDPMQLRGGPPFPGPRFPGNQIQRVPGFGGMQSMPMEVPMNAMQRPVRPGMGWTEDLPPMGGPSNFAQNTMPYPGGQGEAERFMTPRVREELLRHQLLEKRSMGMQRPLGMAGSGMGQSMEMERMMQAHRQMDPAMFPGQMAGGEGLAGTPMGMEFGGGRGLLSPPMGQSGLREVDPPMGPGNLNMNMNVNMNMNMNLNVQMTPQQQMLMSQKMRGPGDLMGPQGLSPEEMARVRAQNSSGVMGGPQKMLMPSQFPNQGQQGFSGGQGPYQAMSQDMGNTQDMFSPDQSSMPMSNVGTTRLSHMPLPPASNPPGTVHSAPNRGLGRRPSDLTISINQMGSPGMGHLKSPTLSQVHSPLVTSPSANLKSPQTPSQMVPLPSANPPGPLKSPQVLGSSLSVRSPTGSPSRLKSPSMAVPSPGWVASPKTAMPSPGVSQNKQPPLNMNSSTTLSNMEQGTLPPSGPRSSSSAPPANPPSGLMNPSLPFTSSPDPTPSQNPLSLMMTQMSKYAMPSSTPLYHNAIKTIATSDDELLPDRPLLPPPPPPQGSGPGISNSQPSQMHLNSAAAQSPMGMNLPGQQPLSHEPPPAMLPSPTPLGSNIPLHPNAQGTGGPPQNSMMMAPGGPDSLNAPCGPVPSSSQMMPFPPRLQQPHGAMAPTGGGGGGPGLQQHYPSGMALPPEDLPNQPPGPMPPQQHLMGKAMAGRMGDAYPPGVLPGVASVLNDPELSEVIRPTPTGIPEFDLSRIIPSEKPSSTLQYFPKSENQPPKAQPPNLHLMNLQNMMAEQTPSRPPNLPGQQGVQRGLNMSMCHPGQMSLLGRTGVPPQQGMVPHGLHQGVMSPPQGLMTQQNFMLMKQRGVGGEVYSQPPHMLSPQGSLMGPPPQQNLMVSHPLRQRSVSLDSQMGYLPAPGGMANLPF
inactive: [1] -0.046 | [2] -0.012 | [3] 0.005 | [4] -0.033 | Nexturastat A -0.033 | vemurafenib -0.037 | [5] -0.014 | [6] -0.029 | givinostat 0.043 | barasertib -0.001 | [7] 0 | volasertib 0.036 | [8] 0.044 | epoxomicin 0.038 | [9] 0.04 | [10] -0.024 | [11] -0.003 | rosiglitazone 0.088 | [12] -0.023 | [13] -0.019

AGPAT3 isoform 3 (UniProt Q9NRZ7)
active: volasertib -0.211
inactive: [1] 0.019 | [2] 0 | [3] 0.016 | [4] 0.003 | Nexturastat A -0.076 | vemurafenib -0.001 | [5] 0.043 | [6] -0.039 | givinostat 0.008 | barasertib 0.057 | [7] -0.095 | [8] 0.017 | epoxomicin 0.02 | [9] 0.004 | [10] -0.082 | [11] 0.012 | rosiglitazone 0.011 | [12] -0.069 | [13] 0.001
